# According to PubChem BioAssay (EPA / NIEHS):
# Inconclusive results are not listed. Calls of active or inactive are those of the source. The calls were made as follows: active = hit-call score of the fitted dose curve at least 0.9, where 1 is the maximum; inconclusive = response in the unintended direction; inactive = score below 0.9.
# Molecular target: human Matrix Metalloproteinase-1 (MMP1), MMP1 (gene 4312) (UniProt P03956)
# Test: NVS_ENZ_hMMP1: NovaScreen (NVS) Enzymatic Assay for human Matrix Metalloproteinase-1 (MMP1) (AID 2283181)
# Method: NVS_ENZ_hMMP1 is a biochemical, single-readout assay that uses extracted gene-proteins in a cell-free assay. Measurements were taken 1 hour after chemical dosing in a 96-well plate.NVS_ENZ_hMMP1 is one of one assay component(s) measured or calculated from the NVS_ENZ_hMMP1 assay. It is designed to make measurements of enzyme activity, a form of enzyme reporter, as detected with fluorescence intensity signals by Fluorescence technology.Data from the assay component NVS_ENZ_hMMP1 was analyzed into 1 assay endpoint. This assay endpoint, NVS_ENZ_hMMP1, was analyzed in the positive analysis fitting direction relative to DMSO as the negative control and baseline of activity. Using a type of enzyme reporter, loss-of-signal activity can be used to understand changes in the enzymatic activity as they relate to the gene MMP1. Furthermore, this assay endpoint can be referred to as a primary readout, because this assay has produced multiple assay endpoints where this one serves a enzymatic activity function. To generalize the intended target to other relatable targets, this assay endpoint is annotated to the protease intended target family, where the subfamily is matrix metalloproteinase.
# Binding assays used specific radioligands (tritiated, iodinated) with non-radioactive competitive displacement ligands in agonist or antagonist protocols (as indicated) and various reference compounds and inhibitors to titrate specific binding to receptors and transporters. Most enzyme assays (CYPs, kinases, phosphatases, proteases, HDACs) used recombinant protein and specific substrates (fluorescence mostly, some colorimetric and radioactive) and inhibitors, followed by a biochemical separation of substrate and product. All assays for the biochemical HTS were initially run in duplicate at a single concentration (10 uM for CYP450 assays and 25 uM for all others). Assay-chemical combinations meeting a pre-defined threshold (e.g., 30% inhibition and other criteria defined below) were then run in singleton concentration-response format with maximum concentration of 20 uM for CYPs and 50 uM for all others. Each assay was run with positive and negative controls, and concurrent controls on every plate. The follow-up (secondary) screen tested active chemical-pairs in concentration series, as well as a few additional assays not tested in the primary screen, some selected negative inactives, and several cases re-run in the concentration series for confirmatory purposes.
# Chain of human Matrix Metalloproteinase-1 (MMP1), MMP1 (gene 4312) (P03956 whole entry, looked up): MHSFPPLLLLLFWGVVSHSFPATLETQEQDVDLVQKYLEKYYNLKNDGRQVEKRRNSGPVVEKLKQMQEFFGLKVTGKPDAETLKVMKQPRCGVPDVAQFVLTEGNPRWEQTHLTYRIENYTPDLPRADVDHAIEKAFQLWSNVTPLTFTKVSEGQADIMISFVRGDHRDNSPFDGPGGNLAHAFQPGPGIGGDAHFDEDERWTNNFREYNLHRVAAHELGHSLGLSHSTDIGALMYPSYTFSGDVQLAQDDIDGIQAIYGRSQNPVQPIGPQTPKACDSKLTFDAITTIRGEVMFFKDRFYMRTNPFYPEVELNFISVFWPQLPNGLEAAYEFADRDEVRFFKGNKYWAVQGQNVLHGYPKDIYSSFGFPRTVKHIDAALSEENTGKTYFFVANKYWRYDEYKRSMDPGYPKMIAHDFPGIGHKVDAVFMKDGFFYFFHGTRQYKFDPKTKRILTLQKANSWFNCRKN
Compound,outcome,AC50
CC(=O)S[C@H](C(=O)N[C@H]1Cc2ccccc2[C@H]2CCC[C@@H](C(=O)O)N2C1=O)C(C)C,inactive,
CCCCCCCCCC,inactive,
CCc1cc(SCc2sc(-c3ccc(C(F)(F)F)cc3)nc2CN2CCN(c3ccc(OC)cc3)CC2)ccc1OCC(=O)O,,1.06 µM (active)
CCC(C)c1ccccc1O (stereo not given),,11.9 µM (active)
CN(C)c1ccc(N=NS(=O)(=O)O)cc1,inactive,
O=[N+]([O-])c1ccc(O)cc1,,16.9 µM (active)
O=C(O)CCN(C1(C(=O)NO)CCCC1)S(=O)(=O)c1ccc(Oc2ccc(F)cc2)cc1,,3.49 µM (active)
CCCCN1C(=O)[C@@H]([C@H](O)C2CCCCC2)NC(=O)C12CCN(Cc1ccc(Oc3ccc(C(=O)O)cc3)cc1)CC2,inactive,
CC(=O)O[C@]1(C(C)=O)CC[C@H]2[C@@H]3C=C(Cl)C4=CC(=O)[C@@H]5C[C@@H]5[C@]4(C)[C@H]3CC[C@@]21C,inactive,
c1ccc2n[nH]nc2c1,inactive,
COc1ccc2cc(S(=O)(=O)N[C@H](CC(=O)N[C@H](Cc3ccc(CN4[C@H](C)CCC[C@@H]4C)cc3)C(=O)N(C)C(C)C)c3ccc4c(c3)OCO4)ccc2c1,inactive,
O=C(O)c1cccc(C(=O)O)c1,,13 µM (active)
O=P(OC(CCl)CCl)(OC(CCl)CCl)OC(CCl)CCl,inactive,
CO[C@@H]1COCC[C@@H]1N[C@@H]1CC[C@@](C(=O)N2CCc3ncc(C(F)(F)F)cc3C2)(C(C)C)C1,inactive,
CCCCCCCCCCCCCCCCOS(=O)(=O)O,,4.54 µM (active)
O=C(NO)C1(NS(=O)(=O)c2ccc(Oc3ccc(F)cc3)cc2)CCOCC1,,17.9 µM (active)
CCCCOC(=O)CC(CC(=O)OCCCC)(OC(C)=O)C(=O)OCCCC,inactive,
CCCCCCCCOC(=O)c1cc(O)c(O)c(O)c1,,13.9 µM (active)
NCCO,inactive,
CCCCc1nc2cccnc2n1Cc1ccc(-c2ccccc2-c2nnn[nH]2)cc1,,2.25 µM (active)

Compound,outcome,AC50
COC(=O)c1ccccc1O,inactive,
COc1ccc2sc(C(=O)Nc3nnn[nH]3)c(OC(C)C)c2c1,inactive,
Cc1ccc([N+](=O)[O-])cc1N,inactive,
O=C(O)c1cccnc1,inactive,
CC(C)(c1cc(Br)c(O)c(Br)c1)c1cc(Br)c(O)c(Br)c1,inactive,
CCN(Cc1cccnc1)C(=O)c1cccc(Cl)c1[C@]1(C)C(=O)N(Cc2ccc(OC)cc2OC)c2ccc(Cl)cc21,,9.73 µM (active)
Cc1c(C)c2c(c(C)c1O)CCC(C)(COc1ccc(CC3SC(=O)NC3=O)cc1)O2 (stereo not given),,6.75 µM (active)
NC(=O)c1nc(-c2cccc(-c3cc(F)ccc3OCC(F)(F)C(F)(F)F)c2)n[nH]1,,1.27 µM (active)
C=CCOC(Cn1ccnc1)c1ccc(Cl)cc1Cl (stereo not given),,14 µM (active)
CC(C)c1cccc(C(C)C)c1NC(=O)NS(=O)(=O)c1cc(C(C)(C)O)co1,,37.1 µM (active)
O=c1[nH]c2ccc(S(=O)CCN3CCC(Cc4ccc(F)cc4)CC3)cc2o1 (stereo not given),inactive,
Cc1ccc(S(=O)(=O)NC(=O)NN2CCCCCC2)cc1,,6.9 µM (active)
CCCOC(=O)c1cc(O)c(O)c(O)c1,,16.1 µM (active)
CCc1cc(C2=C(C(=O)O)N(c3ccccc3C(F)(F)F)S(=O)(=O)c3ccccc32)cc2c1OCO2,,12.3 µM (active)
CC(C)(O)c1coc(S(=O)(=O)NC(=O)Nc2c3c(cc4c2CCC4)CCC3)c1,inactive,
COCCOCCOC,inactive,
Clc1cc(Cl)c(Cl)cc1Cl,inactive,
CNS(=O)(=O)c1cc(C(=O)N2CCC(CCN3C4CCC3CC(n3c(C)nc5ccccc53)C4)(c3cccc(F)c3)CC2)c(Cl)cc1F (stereo not given),,16.7 µM (active)
Cc1cc(=O)[nH]c(=S)[nH]1,inactive,
CCN(Cc1cccc(S(=O)(=O)O)c1)c1ccc(C(=C2C=CC(=[N+](CC)Cc3cccc(S(=O)(=O)O)c3)C=C2)c2ccccc2S(=O)(=O)[O-])cc1,inactive,
